The values that follow come from PubChem BioAssay (EPA / NIEHS).

Experiment [1] can be described thus: Tanguay_ZF_120hpf_SWIM_legacy: (Legacy) Oregon State University Tanguay Lab 120 Hour Post-fertilization zebrafish Assay for Swim Bladder Malformation (AID 2283654).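 Further: swim bladder malformation in each larva scored yes or no under brightfield.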 The method in brief: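 Scoring is binary for swim bladder defects at 120 hpf, by brightfield inspection of zebrafish larvae. Embryos were exposed singly from 6 hpf after pronase dechorionation, at 28C with 0.64% DMSO; mortality excluded scoring.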

Experiment [2] is described as follows: Tanguay_ZF_120hpf_TRUN_legacy: (Legacy) Oregon State University Tanguay Lab 120 Hour Post-fertilization zebrafish Assay for Truncated Body (AID 2283655). The method in brief: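 Truncated body is recorded as a binary endpoint at 120 hpf by brightfield imaging of wild-type 5D larvae. Exposure runs statically from 6 hpf at 28C with 0.64% DMSO; embryos dying earlier are not scored.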

Experiment [3] in a line: Tanguay_ZF_120hpf_NC_legacy: (Legacy) Oregon State University Tanguay Lab 120 Hour Post-fertilization zebrafish Assay for Notochord and Tail Malformation (AID 2283656). The gist of the method:
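Binary notochord-distortion calls, made by brightfield inspection, form the read-out; activity is fitted in the positive direction against DMSO. Exposure ran statically from 6 to 120 hpf at 28C with 0.64% DMSO.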

The nature of experiment [4]: Tanguay_ZF_120hpf_TR_legacy: (Legacy) Oregon State University Tanguay Lab 120 Hour Post-fertilization zebrafish Assay for Touch Response (AID 2283667). The method in brief:
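Binary touch-response endpoint in larvae at 120 hpf after static waterborne exposure from embryo stage (28°C, 0.64% DMSO vehicle, 5 uM trimethyltin chloride as positive control); embryos dead at 24 or 120 hpf excluded; fitted as gain versus DMSO.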

A short description of experiment [5]: CCTE_Padilla_ZF_144hpf_TERATOSCORE: (Legacy) CCTE's 144 Hour Post-fertilization zebrafish Assay Teratoscore, Padilla Lab (AID 2283679; active means hit-call score of the fitted dose curve at least 0.9, where 1 is the maximum; inactive means score below 0.9;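 on AC50: zebrafish embryos with chorions exposed by immersion from 6-8 hpf to 5 dpf with daily renewal; teratogenicity score from eye scoring of death hatching and malformations at 144 hpf; higher score means more developmental defects relative to DMSO baseline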). The gist of the method: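 Larvae scored by eye at 144 hpf for death, hatching and malformations after a day in clean Hanks'. Before that, daily-renewed exposure at 80 uM (0.4% DMSO, 26C) from roughly 6-8 hpf through 5 dpf, 4 embryos per chemical.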

Experiment [6] in a line: CEETOX_H295R_MTT_cell_viability: Viability Assessment in the CeeTox HT-H295R MTT Assay (AID 2283718; active means hit-call score of the fitted dose curve at least 0.9, where 1 is the maximum; inactive means score below 0.9;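 on AC50: curve fitted both ways so AC50 may mark viability loss or gain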). The gist of the method: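 MTT reduction (0.5 mg/ml, 4 h at 37 C; absorbance at 570 and 650 nm) gave viability as background-corrected percent change versus controls. H295R cells had 48 h forskolin (10 uM) prestimulation, then 48 h chemical exposure at 0.1% DMSO.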
The nature of experiment [7]: Tanguay_ZF_120hpf_ActivityScore_legacy: (Legacy) Oregon State University Tanguay Lab 120 Hour Post-fertilization zebrafish Assay Score for Activity (AID 2283742).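 On AC50: dechorionated Tropical 5D wild-type zebrafish embryos held singly per well.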 The gist of the method: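 Binary scoring of mortality and morphology by brightfield at 24 and 120 hpf, summarised into one activity score from 18 components relative to DMSO. Wild-type Tropical 5D zebrafish, chorion removed at 4 hpf, static exposure 6–120 hpf, 28 °C.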

Experiment [8] in a line: STM_H9_OrnCyssISnorm_ratio: Stemina devTOX quickPredict H9 human embryonic stem cell (hESC)-based Assay for Ornithine (ORN):Cystine (CYSS) Ratio (AID 2283714). The gist of the method:
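Ratio of internal-standard-normalized ornithine to cystine, measured by UPLC-HRMS in spent media from the last 24 h. H9 cells kept pluripotent, dosed 72 h with daily media and compound renewal; DMSO 0.1% serves as baseline.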

Experiment [9] is described as follows: ArunA_CellTiter_hNC: Viability Assessment in the ArunA Biomedical's Oris Neural Crest (hNC) Cell Migration Assay (AID 2283752). The method in brief: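 Cytotoxicity endpoint run alongside the migration assay: neural crest cells on Matrigel, 60,000 per well, preincubated 16 h at 37C, treated 72 h; CellTiter Aqueous One signal loss relative to DMSO.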
Experiment [10] in a line: ArunA_CellTiter_hNP: Viability Assessment in the ArunA Biomedical's Oris Neural Crest (hNC) Cell Migration Assay (AID 2283753). The method in brief: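 Viability read with CellTiter 96 Aqueous One after 72 h chemical exposure of human hNP1 neuroprogenitors, which were plated on Matrigel in LIF/bFGF medium 16 h beforehand. Endpoint fitted in positive direction relative to DMSO.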

Experiment [11] in a line: ArunA_Migration_hNP: ArunA Biomedical's Oris Neuroprogenitor (hNP) Cell Migration Assay (AID 2283754). The gist of the method: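 Readout is calcein-AM fluorescence (ex494/em517) of cells migrating into the detection zone, relative to DMSO. hNP1 cells (H9-derived) grown on Matrigel behind stoppers 16 h, then stoppers pulled and chemical applied 72 h; cytochalasin D as control.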

Experiment [12] can be described thus: ArunA_Migration_hNC: ArunA Biomedical's Oris Neural Crest (hNC) Cell Migration Assay (AID 2283755). The method in brief: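 Calcein-AM fluorescence (ex494 nm/em 517 nm) in the stopper-defined detection zone quantifies migration of hNC cells after 72 h chemical exposure; 60,000 cells/well plated on Matrigel with LIF and bFGF, 16 h pre-incubation. DMSO baseline.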

Experiment [13] is described as follows: ArunA_NOG_NucleusCount: ArunA Biomedical's Neurite Outgrowth (NOG) Assay for Nucleus Count (AID 2283756). The gist of the method:
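Viable neuron count, from Hoechst nuclei passing size and intensity gates, imaged at 20x on differentiated H9-derived human neurons. Exposure lasted 48 h from seeding; activity was scored relative to DMSO.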

For experiment [14], the system named is Thyroperoxidase (TPO), gene 445522. Put plainly: CCTE_Simmons_GUA_TPO: CCTE's Guaiacol Assay for Thyroperoxidase (TPO) Inhibition, Simmons Lab (AID 2283750). The method in brief: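 Porcine thyroid microsomes (25 ug) in 200mM potassium phosphate, preincubated 30 s at 37C with compound (8 concentrations, 5 nM–87.5 uM) and 35mM guaiacol; 1mM H2O2 starts reaction. Absorbance change at 450nm over first 80 s; loss of signal versus DMSO, three replicates.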

Broadly, the AC50 is the concentration giving half of the maximal activity seen.

Several values for one entry are separate records, joined by “and”; a condition that tells them apart may be missing. Identical values can stand only once. Results filed as inconclusive are left out. Activity calls are given as the source filed them. How the source made its calls, unless noted: active means hit-call score of the fitted dose curve at least 0.9, where 1 is the maximum; inconclusive means response in the unintended direction; inactive means score below 0.9.

Regarding `Cc1oc2c(NC(=O)c3c(Cl)cccc3Cl)cccc2c1C(C)(C)O`, the call in experiment [1], in experiment [2], in experiment [3], in experiment [4] and in experiment [6] was inactive. Moreover, the figures for the AC50 in experiment [5] and in experiment [7] were 8.93 µM (active) and 45.5 µM (active), respectively.
Consider `CCCCCc1ccc(N)cc1`, for which the result in [1], in experiment [2], in experiment [3], in experiment [4], in experiment [6] and in experiment [7] was inactive. Further, the half-maximal activity concentration (AC50) in [5] was 65.9 µM (active).
For `CCCCCCCCOC(=O)c1cc(O)c(O)c(O)c1`, the outcome in [1], in experiment [2], in experiment [3], in experiment [4], in experiment [6] and in experiment [9] was inactive. Also, the compound was classed as inactive in experiment [13]. Besides, the AC50 in experiment [5] was 1.43 µM (active); in experiment [8] it was 2.54 µM (active); in experiment [7] it was 9.16 µM (active); in experiment [10] it was 6.65 µM (active) and 541 nM (active); in experiment [11] it was 1.02 µM (active) and 675 nM (active); in experiment [12], 120 nM (active) and 452 nM (active).
For `Oc1ccc2ccccc2c1`, the call in experiment [1], in experiment [3] and in experiment [6] was inactive. For the same compound, the half-maximal activity concentration (AC50) is 50.2 µM (active) in experiment [2]; 33.6 µM (active) in experiment [4]; 57.1 µM (active) in [5]; 36.6 µM (active) in experiment [7]; 72.8 µM (active) in experiment [14].
`COc1ccc2cc(S(=O)(=O)N[C@H](CC(=O)N[C@H](Cc3ccc(CN4[C@H](C)CCC[C@@H]4C)cc3)C(=O)N(C)C(C)C)c3ccc4c(c3)OCO4)ccc2c1`: the outcome in [1], in experiment [2], in experiment [3], in experiment [4] and in [7] was inactive. Also, the half-maximal activity concentration (AC50) was 52.9 µM (active) in experiment [5] and 23 µM (active) in experiment [8].
Turning to `CC(C)(O)c1ccc(CNC(=O)c2cccnc2Oc2ccc3nonc3c2)cc1`, the call in experiment [1], in experiment [2], in experiment [6] and in experiment [7] was inactive.
Regarding `CN1C(=O)N(c2ccccc2Br)Cc2cnc(Nc3ccc4c(c3)OCC(CO)O4)nc21` (centres undefined), the result in experiment [1], in [2] and in [6] was inactive. Further, the AC50 in experiment [5] is 4.31 µM (active); in experiment [8], 1.18 µM (active); in experiment [7], 6.73 µM (active).
As for `CCOC(=O)O[C@H](C)OC(=O)c1ccc2c(c1)cc(C(=O)NC1CCN(C(C)C)CC1)n2Cc1cc(-c2ccc(Cl)s2)on1`, the result in [2], in experiment [3] and in experiment [4] was inactive. For the same compound, the AC50 in [5] was 4.27 µM (active); in [7] it was 34.8 µM (active).
With `CCCCCCCCN(C)CCCCCCCC`, the call in experiment [2], in experiment [3], in [4], in experiment [8], in experiment [6] and in experiment [7] was inactive.
Take `Clc1cc(Cl)c2c(c1)N=C1CCCCCN1C2`: the compound was classed as inactive in [1], in experiment [3], in experiment [8] and in experiment [6]. The AC50 in experiment [4] is 15.7 µM (active); in experiment [5], 12.2 µM (active); in experiment [7], 18 µM (active).
For `COc1cccc([C@H](O)C2CCN(CCc3ccc(F)cc3)CC2)c1OC`, the outcome in experiment [2], in experiment [3], in experiment [4], in [6] and in experiment [7] was inactive. The half-maximal activity concentration (AC50) in experiment [5] was 124 µM (active); in experiment [8], 10 µM (active).
As for `CC[C@@H]1C[C@H](N(Cc2cc(C(F)(F)F)cc(C(F)(F)F)c2)C(C)=O)c2cc(C(F)(F)F)ccc2N1C(=O)OC(C)C`, the call in [1] and in experiment [7] was inactive.
As to `OC12N=C(c3ccccc3)SC1Cc1cc(Cl)ccc12` (centres undefined), the compound was classed as inactive in experiment [1] and in experiment [6]. Moreover, the concentration at half-maximal activity (AC50) in experiment [2] was 48.2 µM (active); in experiment [4] it was 14.9 µM (active); in experiment [7], 32.7 µM (active).
`CC/C(=C(/CC)c1ccc(O)cc1)c1ccc(O)cc1`: the compound was called inactive in [1] and in experiment [8]. In addition, the AC50 in experiment [5] is 5.03 µM (active); in experiment [6], 24.4 µM (active); in experiment [7], 28.5 µM (active).
In the case of `Cc1c2ccccc2c(C)c2c1ccc1ccccc12`, the outcome in experiment [2], in experiment [3], in experiment [4] and in experiment [6] was inactive. Besides, the concentration at half-maximal activity (AC50) is 4.42 µM (active) in experiment [5], 5 µM (active) in [8], 8.83 µM (active) in [7] and 146 µM (active) in experiment [14].
For the compound `CN(C)c1ccc(C(=C2C=CC(=[N+](C)C)C=C2)c2ccc(N(C)C)cc2)cc1`, the call in experiment [1], in [2] and in experiment [4] was inactive. Moreover, the concentration at half-maximal activity (AC50) is 0.477 µM (active) in experiment [5], 0.723 µM (active) in [8] and 1.66 µM (active) in experiment [7].
Consider `O=C1O[C@H]([C@@H](O)CO)C(O)=C1O`, for which the result in experiment [2], in [3], in [4], in experiment [5] and in [7] was inactive.
For the compound `CCCCCCCCCCCO`, the outcome in experiment [1], in [2], in experiment [4] and in [7] was inactive. Besides, in experiment [5], the concentration at half-maximal activity (AC50) was 62.4 µM (active).
As for `O=C(O)c1ccccc1C(=O)OCc1ccccc1`, the call in experiment [1], in [3], in experiment [4], in experiment [6] and in [7] was inactive.
Turning to `CN(C[C@@H](CC[N+]12CCC(C3CCCCC3)(CC1)CC2)c1ccc(Cl)c(Cl)c1)C(=O)c1cc(C(F)(F)F)cc(C(F)(F)F)c1`, the outcome in [1], in [2] and in experiment [4] was inactive. For the same compound, the concentration at half-maximal activity (AC50) in experiment [5] is 4.91 µM (active); in experiment [8], 14.4 µM (active); in experiment [7], 46.9 µM (active).
